In the library only some 4.3% were active in any assay of this set; here they are far more common.
ADAM10 inh: inhibits human ADAM10; O14672; recombinant ADAM10, EDANS/DABCYL FRET peptide cleavage, 3 h; inhibition, % at 7 µM; 370,000 tested, 0.62% active;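 active = inhibition above a per-campaign cutoff equal to the mean of compounds falling between control-based bounds plus 3 SD, cut at about 20% in these data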;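 note: 0% = DMSO wells while the 100% control is not disclosed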
Target sequence (O14672 214-748 limits assumed): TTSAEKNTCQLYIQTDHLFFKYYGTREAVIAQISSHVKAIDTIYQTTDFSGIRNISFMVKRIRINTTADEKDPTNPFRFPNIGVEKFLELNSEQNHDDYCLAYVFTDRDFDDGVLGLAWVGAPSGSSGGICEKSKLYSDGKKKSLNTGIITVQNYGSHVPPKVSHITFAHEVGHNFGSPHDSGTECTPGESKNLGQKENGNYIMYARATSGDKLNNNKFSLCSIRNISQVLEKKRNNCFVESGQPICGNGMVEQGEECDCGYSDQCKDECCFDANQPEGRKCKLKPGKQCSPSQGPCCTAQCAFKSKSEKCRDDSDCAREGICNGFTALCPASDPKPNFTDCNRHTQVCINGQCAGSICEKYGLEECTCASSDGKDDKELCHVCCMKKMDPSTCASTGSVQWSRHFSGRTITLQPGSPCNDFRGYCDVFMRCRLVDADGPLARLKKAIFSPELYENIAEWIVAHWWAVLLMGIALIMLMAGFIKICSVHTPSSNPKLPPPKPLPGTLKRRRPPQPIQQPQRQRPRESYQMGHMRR
GRIN3A LBD mod: NR3A (human) ligand-binding domain modulation | NR3A LBD differential scanning fluorimetry, Tm shift; 0% = protein alone, 100% = glycine-bound protein | Tm shift relative to glycine control, % at 25 µM | 340,000 tested, 2.5% active | AID 1259313;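 active = melting temperature shift of at least 10% of the positive control shift, at one fixed dose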
ADAM17 inh: inhibits human ADAM17. P78536. recombinant ADAM17, EDANS/DABCYL FRET peptide cleavage. inhibition, % at 6.95 µM. 370,000 tested, 0.83% active. AID 720648;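 active = inhibition above the mean of compounds lying between control limits plus 3 SD, set per campaign, cut at about 8.5% in these data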;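 note: 0% = DMSO-only wells as the low control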
HGIII-sPLA2 inh: Inhibits HGIII-sPLA2 liposome hydrolysis, primary screen | inhibition, % at 12.2 µM | QFRET BODIPY PC-A2 liposome hydrolysis, fluorescence | AID 743126 | 370,000 tested, 0.56% active;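 active = inhibition above mean plus 3 SD of compounds lying within the high and low control bounds, cut at about 19% in these data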;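 note: 0% = median of test compound wells and 100% = no enzyme DMSO wells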
FAS TE block: inhibitors of human fatty acid synthase thioesterase domain; recombinant FAS-TE, OMFH fluorogenic substrate, fluorescence endpoint; inhibition, % at 15 µM; 360,000 tested, 0.67% active;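 active = compounds whose normalised, plate-corrected inhibition of enzyme fluorescence in the single-dose primary screen is 50% or more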;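 note: 0% = DMSO with enzyme and 100% = substrate without enzyme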
ADAM10 confirm: confirmation of inhibitors of human ADAM10; ADAM10 QFRET peptide cleavage, EDANS fluorescence; shares compounds with ADAM10 inh; 2,100 tested, 1% active; inhibition, % at 6.95 µM;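 active = inhibition above about 20% chosen separately for each screening run, limit read from the data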;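 note: 0% = DMSO wells and 100% = marimastat wells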
ADAM17 counter: ADAM17 inhibition, counter-screen for ADAM10 exosite hits | ADAM17 QFRET peptide cleavage, EDANS fluorescence | inhibition, % at 6.95 µM | shares compounds with ADAM10 inh | 2,100 tested, 0.5% active;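 active = mean triplicate inhibition above the solvent-only control wells' mean plus 3 SD, cut at about 12% in these data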;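 note: 0% = DMSO wells and 100% = marimastat wells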
Active calls of the source: *; / = no result given.

SMILES | ADAM10 inh | GRIN3A LBD mod | ADAM17 inh | HGIII-sPLA2 inh | FAS TE block | ADAM10 confirm | ADAM17 counter
CN(CCc1ccccn1)C(=O)c1cc2ccccn2n1 | -13 | / | -1 | 9 | / | / | /
CCC(NS(=O)(=O)c1ccc(C)cc1)C(=O)N1CCN(c2ccccn2)CC1 (configuration not stated) | 80* | 2 | -1 | -4 | -1 | 2 | 1
Cc1csc(NC(=O)Cc2coc3cc(C)c(C(C)C)cc23)n1 | 23* | -4 | 7 | -6 | 23 | 7 | 1
Cc1ccc(S(=O)(=O)Nc2ccc(N=Nc3ccc(O)cc3)cc2)cc1 | 22* | 14* | 2 | -64 | 25 | 2 | 0
COC(=O)C1CN(Cc2cn(Cc3ccc(OC)cc3)nn2)CCS(=O)(=O)N1Cc1ccccc1 (configuration not stated) | -9 | / | -1 | 5 | / | / | /
S=c1[nH]cc(-c2ccccc2)n1-c1ccccc1 | 23* | 1 | 11* | 19 | -6 | -2 | 0
Cc1nn(-c2ccccc2)c(C)c1/C=N/NC(=O)c1cc(-c2cccc3ccccc23)n[nH]1 | 24* | 1 | 8 | -18 | 37 | 6 | 2
Cc1[nH]n(-c2ccc([N+](=O)[O-])cc2)c(=O)c1C=NCCN1CCN(C(=O)c2ccccc2)CC1 | 21* | -6 | 8 | -10 | 14 | 2 | -1
O=C(c1cc(-c2ccccc2)on1)N1CCC(Oc2cccnc2)CC1 | 1 | / | 0 | -10 | / | / | /
CCOC(=O)[C@@]12CCC3=C1N(CCC3)C(=O)[C@H](CC(=O)NCC13CC4CC(CC(C4)C1)C3)C2 | 2 | / | -5 | -4 | / | / | /
O=C(CCc1ccccc1-c1ccccc1CCNC(=O)c1cccc(F)c1)NCc1ccccc1 | -64 | / | -10 | 8 | / | / | /
CCOC(=O)C1C(C(=O)OC)=C(c2ccc(F)cc2)c2ccccc2N1S(=O)(=O)C(F)(F)F (configuration not stated) | -23 | -3 | -8 | -2 | 9 | / | /
O=C(Nc1ccccc1)c1ccc(-c2ccccc2Cl)o1 | 20* | -3 | 4 | -25 | 11 | 6 | 2
CC(=O)Nc1sc2c(c1-c1nc3ccccc3s1)CCOC2 | -137 | / | -37 | -14 | / | / | /
COc1ccc(CCNC(=O)c2cc3ccccn3n2)cc1 | 0 | / | 0 | 1 | / | / | /
C/C(C=NNC(=O)CSc1nc2ccccc2n1Cc1ccccc1Cl)=C\c1ccccc1 | 4 | / | 5 | 2 | / | / | /
COc1ccc(NC(C)C(=O)Nc2ccc(C(C)(C)C)cc2)cc1Cl (configuration not stated) | 27* | -2 | 7 | -20 | -20 | 7 | 1
CCCC/C=C1/[C@H](c2ccc(Cl)cc2)N(Cc2ccc3c(c2)OCO3)C2=N[C@H](c3ccccc3)CC(=O)N21 | -1 | / | 1 | -2 | / | / | /
O=C(NC(Cc1c[nH]c2ccccc12)C(=O)O)c1cccs1 (configuration not stated) | 6 | -6 | 2 | -7 | -6 | / | /
CC1(Cc2ccc(Cl)c(Cl)c2)C(=O)Nc2ccc(S(=O)(=O)NC3CCCCC3)cc21 (configuration not stated) | 20* | / | 8 | -30 | 40 | 13 | 3
CCCCCCCCN1C(=O)[C@@H](CC(=O)N2CCCC2)C[C@@]2(C(=O)OC)C1=C[C@H](C1CCCC1)O[C@@H]2C | 1 | / | -2 | -3 | / | / | /
COc1ccc(-c2cn[nH]c2-c2ccc(OCc3ccccc3F)cc2O)cc1OC | 23* | 4 | 8 | -29 | -14 | 10 | 4
Cc1ccccc1C(=O)NNC(=S)Nc1cccc(C(F)(F)F)c1 | 25* | -8 | 8.7* | 24* | -6 | 4 | 1
CC1CCCN(C(=O)Cc2cn(Cc3cccc(Cl)c3)c3ccccc23)C1 (configuration not stated) | 11 | 6 | 3 | -52 | 28 | / | /
Cc1ccc(NC(=O)CSc2nc(NS(=O)(=O)c3ccc(C)cc3)cc(=O)[nH]2)cc1 | 23* | 2 | 7 | -47 | 39 | 8 | 1
C=CCN(CC#CCN(C)C(=O)c1cccn1C(=O)OC(C)(C)C)Cc1ccc(OC)cc1OC | 1 | / | 4 | 6 | / | / | /
CN[C@H]1C[C@H]2c3cc(-c4ccc5c(c4)OCO5)ccc3CCN2C[C@H]1[C@H](C)O | 8 | / | -2 | 0 | / | / | /
